Drawing on PubChem BioAssay (NCATS), this text covers Potency, outcome and max response for 22 compounds.

Inconclusive results are not listed. Values without a mark were called inactive. Active and inactive are the calls of the source. Calls come from the whole dose curve; as a rule, active = well fitted inhibition curve with a large enough effect; inconclusive = small, poorly fitted or top-dose-only effect; inactive = flat fitted curve, though single readings scatter.

The subject of test [1] is CRL-7250. Nature of the test: Cytotoxic Profiling of Annotated Libraries Using Quantitative High-Throughput Screening (AID 1296008). For max response: % is set by controls: 0 for no effect and ±100 for the full control effect. Note: potency is the fitted concentration of half-maximal effect. The settings on record: Five cell lines viability, CellTiter-Glo ATP luminescence, 48-72 h; max response: active compounds read low. A digest of the protocol:
(§1)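 Compounds were pin-transferred onto cells and incubated 48 or 72 hr at 37 degree Celsius, 95% humidity. CellTiter-Glo was added, plates sat 10 min at room temperature, then ATP-coupled luminescence was imaged as the viability read-out.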

Test [2] concerns HEK293. The description is as above. The settings on record: Five cell lines viability, CellTiter-Glo ATP luminescence, 48-72 h; max response: active compounds read low. A digest of the protocol:
as §1

Test [3] deals with HaCat. The test is described as above. The settings on record: Five cell lines viability, CellTiter-Glo ATP luminescence, 48-72 h; max response: active compounds read low. The essentials: as §1
For test [4], the system named is NIH3T3. The description is as above. To be noted: Five cell lines viability, CellTiter-Glo ATP luminescence, 48-72 h; max response: active compounds read low. A digest of the protocol:
as §1
Background: ATP-based viability assays read luminescence as a measure of living cells.

The test system of test [5] is HACAT. Briefly: qHTS assay to identify novel small-molecules to repurpose for Merkel cell carcinoma treatment (AID 1296009). To be noted: MCC and control cell lines, CellTiter-Glo viability, 72 h; at 44.8 µM (top of the series) unless noted. The essentials:
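Cells exposed to NPC (8-point) and MIPE (11-point) compound dilutions for 72 hr at 37 degree celsius; viability read by CellTiter-Glo luminescence, normalized to no-cell and DMSO in-plate controls.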
In general terms: Quantitative high-throughput screening tests each substance at several concentrations.
Note: nearly all actives have a fitted effect of over 60% in size.

For the compound `C1=C/COCc2cc(ccc2OCCN2CCCC2)Nc2nccc(n2)-c2cccc(c2)COC/1`, the Potency in test [1] was 6.51 µM (active); in test [2] it was 2.06 µM (active); in test [3], 5.8 µM (active); in test [4], 4.11 µM (active).

Regarding `CC(C)=C1C[C@@]2(C)C(=CC1=O)CC[C@@H](OC(=O)/C(C)=C/CO)[C@@H]2C`, the Potency in test [1] was 3.21 µM (active); in test [2], 1.28 µM (active). The result in test [3] and in test [5] was inactive. Moreover, the max response in test [4] was -20.7%.

Take `Cc1cccc(CC(=O)N2CCc3c2ccc(-c2cn(C)c4ncnc(N)c24)c3F)n1`: the Potency in test [1] is 1.84 µM (active); in test [2], 5.8 µM (active). The outcome in test [3] and in test [5] was inactive. In addition, in test [4], the max response is 3.48%.

Turning to `N#Cc1cc(-c2ccnc(Nc3ccc(N4CCOCC4)cc3)n2)ccc1OC1CCOCC1`, the Potency in test [1] is 4.11 µM (active); in test [2] it was 7.31 µM (active); in test [4], 11.6 µM (active). In addition, the outcome in test [3] and in test [5] was inactive.

With `CC(=O)OC(C)(C)/C=C/C(=O)C(C)(O)C1C(O)CC2(C)C3CC=C(C(C)(C)C(=O)O)C(CC(=O)O)C3(C)C(=O)CC12C` (stereo not given), the results for the max response in test [1] and in test [2] were 2% and -1.12%, respectively. Also, the outcome in test [3] and in test [4] was inactive. For the same compound, the outcome in test [5] was “inactive [at 17.4 µM]”.

For `CC[C@H]1CN(c2nc(N)c(C(N)=O)nc2Cl)CCN1C1CCN(Cc2ccc(Cl)cc2)CC1`, the results for the max response in test [1], in test [2] and in test [4] were 4.79%, -6.38% and 0.303%, respectively. For the same compound, the call in test [3] and in test [5] was inactive.

Take `CCOC(=O)c1cnc2ccc(-c3cncc(NS(=O)(=O)c4ccccc4)c3)cn12`: the Potency was 4.11 µM (active) in test [1], 1.03 µM (active) in test [2], 1.46 µM (active) in test [3] and 1.16 µM (active) in test [4].

Take `C/C1=C\[C@@H](C)C[C@@H](C)[C@@H](Cc2cnco2)OC(=O)/C(C)=C/[C@@H](C)C[C@@H](C)[C@@H](Cc2cnco2)OC1=O`: the Potency in test [1] was 2.52 µM (active); in test [2] it was 0.632 µM (active). Also, the max response in test [3] is -7.73%; in test [4] it was -16.6%.

Turning to `Cc1ccccc1C(C(=O)NC1CCCCC1)N(C(=O)Cn1cnc2ccccc21)c1cccc(F)c1` (stereo not given), the max response in test [1] is -31.4%. In addition, the Potency in test [2] was 16.4 µM (active); in test [3], 8.2 µM (active); in test [4], 18.4 µM (active).

As for `Cc1sc2c(c1C)C(c1ccc(Cl)cc1)=N[C@H](CC(=O)NCCCCNC(=O)COc1cccc3c1C(=O)N([C@H]1CCC(=O)NC1=O)C3=O)c1nnc(C)n1-2`, the Potency was 1.84 µM (active) in test [1] and 2.59 µM (active) in test [2]. Further, the max response was -67.4% in test [3] and -0.715% in test [4].

Take `Cc1cc(-c2ncc(-c3cccnc3)cc2/C=C/c2ccccc2)cnc1-c1cccnc1`: the call in test [1], in test [3] and in test [5] was inactive. Moreover, in test [2], the Potency is 2.59 µM (active). Besides, the max response in test [4] was 3.84%.

In the case of `COc1cc(Br)c(S(=O)(=O)Nc2ccc(Cl)c(O[C@@H]3CCN(C)C3)c2)cc1OC`, the result in test [1], in test [3] and in test [5] was inactive. Also, the Potency in test [2] was 7.31 µM (active). For the same compound, the max response in test [4] was -15.8%.

`CC(C)c1cc2c(N3CCN(C4=NCC(C)(C)S4)CC3)ncnc2s1`: the Potency in test [1] was 3.66 µM (active); in test [2], 1.3 µM (active). Besides, the outcome in test [3] and in test [5] was inactive. For the same compound, the max response in test [4] is -29.7%.

With `CCCCC1CCN(CCCN2C(=O)CCc3ccccc32)CC1`, the max response in test [1] is -13.3%; in test [3] it was -2.1%; in test [4], -7.86%. Further, the Potency in test [2] is 18.4 µM (active).

`CCCCCCOC(=O)/N=C(\N)c1ccc(NCc2nc3cc(C(=O)N(CCC(=O)OCC)c4ccccn4)ccc3n2C)cc1`: the max response in test [1] is -1.92%; in test [3], -18.9%; in test [4], -4.93%. Moreover, the Potency in test [2] was 18.4 µM (active).

Regarding `COc1cc(N2CCC(N)CC2)ccc1Nc1ncc(Cl)c(-c2c[nH]c3ccccc23)n1`, the Potency in test [1] is 6.51 µM (active); in test [2], 4.61 µM (active); in test [3], 5.17 µM (active); in test [4] it was 2.31 µM (active).

Regarding `CC[C@@H](Nc1c(Nc2cccc(C(=O)N(C)C)c2O)c(=O)c1=O)c1cc(C(C)C)co1`, the max response in test [1] was 4.29%; in test [2], -14.3%; in test [4], -6.94%. For the same compound, the result in test [3] and in test [5] was inactive.

For the compound `COc1ccc(C[C@H]2COC(=O)[C@@H]2Cc2ccc(O[C@@H]3O[C@H](CO)[C@@H](O)[C@H](O)[C@H]3O)c(OC)c2)cc1OC`, the results for the Potency in test [1] and in test [2] were 0.893 µM (active) and 1.78 µM (active), respectively. The max response was -11.8% in test [3] and -30.4% in test [4].

As to `CCNC(=O)Nc1ccc(-c2nc3c(c(N4CCOCC4C)n2)CCN(C2COC2)C3)cc1` (stereo not given), the results for the Potency in test [1], in test [2] and in test [4] were 0.206 µM (active), 1.46 µM (active) and 2.31 µM (active), respectively. Moreover, the max response in test [3] was -28.1%.

With `Cc1cccc(-c2[nH]ncc2-c2ccnc3ccccc23)n1`, the max response was -17.2% in test [1] and -23.7% in test [2]. Moreover, the compound was classed as inactive in test [3] and in test [5].

In the case of `C=C1C(=O)O[C@@H]2[C@H]1CC(=O)[C@H](C)[C@@](O)(C(=O)/C=C/C)[C@H]2OC(=O)C(C)CC` (stereo not given in full), the figures for the Potency in test [1], in test [2] and in test [4] were 7.18 µM (active), 2.86 µM (active) and 4.04 µM (active), respectively.

Turning to `Cc1cc2c(cc1N1C(=O)c3cccc4c(CCCO)ccc(c34)C1=O)n(C)c(=O)n2C`, the max response is -31.8% in test [1] and -71.7% in test [2]. Moreover, the Potency in test [4] was 1.53 µM (active).
